Assay outcomes: PubChem, National Center for Advancing Translational Sciences (NCATS)
PLK1 PBD inh: qHTS for Inhibitors of PLK1-PDB (polo-like kinase 1 - polo-box domain): Primary Screen; Serine/threonine-protein kinase PLK1 (Homo sapiens), P53350; Plk1 PBD binding of FITC phosphopeptide, fluorescence polarization; Potency, µM, hits mostly inhibitors; hit rate 2.8% among 360,000; also: series mostly up to about 57 µM; nearly all actives have a fitted effect of over 65% in size
Target sequence (P53350 whole entry, looked up, the tested form may be a part): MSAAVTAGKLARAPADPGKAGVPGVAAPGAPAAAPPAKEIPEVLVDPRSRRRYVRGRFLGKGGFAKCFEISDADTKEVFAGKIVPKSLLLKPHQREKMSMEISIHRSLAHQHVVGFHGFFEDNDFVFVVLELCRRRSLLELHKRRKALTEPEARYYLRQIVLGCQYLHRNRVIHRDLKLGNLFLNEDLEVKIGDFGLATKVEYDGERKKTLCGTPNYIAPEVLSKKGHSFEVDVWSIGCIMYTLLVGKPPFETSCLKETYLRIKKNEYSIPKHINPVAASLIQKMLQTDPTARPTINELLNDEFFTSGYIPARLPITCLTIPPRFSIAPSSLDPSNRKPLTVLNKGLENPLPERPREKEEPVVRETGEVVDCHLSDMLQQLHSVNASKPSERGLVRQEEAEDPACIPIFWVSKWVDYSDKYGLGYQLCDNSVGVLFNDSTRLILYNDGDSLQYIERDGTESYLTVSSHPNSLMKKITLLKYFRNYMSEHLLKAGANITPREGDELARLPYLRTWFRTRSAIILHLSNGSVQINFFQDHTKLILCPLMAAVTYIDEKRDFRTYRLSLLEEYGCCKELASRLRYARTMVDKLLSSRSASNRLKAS
VDR inh: Inhibitors of the vitamin D receptor (VDR): qHTS; VDR-SRC2-3 peptide fluorescence polarization, 2 h; Potency, µM, most hits filed as inhibitors; hit rate 0.93% among 400,000; AID 504847, 2011
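Two reagent solutions held at 4 deg C in the dark were dispensed, compounds pinned at 23 nl, and the mixture incubated 2 h at room temperature. Read-out: fluorescence polarization of VDR–SRC2-3 peptide binding.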
GLS inh: qHTS for Inhibitors of Glutaminase (GLS); AID 624170, 2012; GLS enzymatic activity, qHTS titration; Potency, µM (highest dose often 45.5 µM), hits mostly inhibitors; Glutaminase kidney isoform, mitochondrial (Homo sapiens), O94925; hit rate 0.21% among 410,000
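hKGA; 45 mM KH2PO4 pH 8.2 + 0.02% Tween-20; cpd via pin tool; 1 mM Gln soln; GluOx/HRP/Amplex Red; RT 30 min; fluor. t0 & final.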
PI4K2A inh: qHTS for small molecular inhibitors of PI4K2A; Phosphatidylinositol 4-kinase type 2-alpha (Homo sapiens), Q9BTU6; purified PI4K2A, ADP-Glo luminescence, 1 h; active compounds read low; activity change, negative = inhibition, % at 76.9 µM; hit rate 0.13% among 420,000; AID 1346378, 2018; in the data active = activity change below about -50%; inconclusive = mostly about -30% to -49%
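Compounds are screened against recombinant PI4K2A using PI as substrate and ATP, the latter dispensed at 300 microM. Reactions run one hour at ambient temperature before ADP-Glo detection; full inhibition defined by wells lacking enzyme.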
KAT2A inh: qHTS Assay for Inhibitors of GCN5L2. GCN5L2 HAT assay, ThioGlo1 CoA-SH fluorescence. Potency, µM (series often up to 58.9 µM), actives largely listed as inhibitors. hit rate 0.21% among 390,000. Histone acetyltransferase KAT2A (Homo sapiens), Q92830
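Enzyme at 20nM final was mixed with library compounds for 15 min at room temperature. Peptide H3(1-25) at 75uM, acetyl-CoA at 70uM and ThioGlo1 at 50uM were then added. Plates were read immediately and after 20 min (Ex340nm/Em540nm).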
Large screens that a line does not name were inactive. This is a sample that favours compounds with a hit; in the whole collection about 3.1% have one here. Unless noted, calls follow the shape of the dose curve; as a rule, active = well fitted curve in the direction sought with a large enough effect; inconclusive = small, poorly fitted or top-dose-only effect, or another doubt; inactive = no such curve, though single readings can be large; an effect the other way counts as inactive or inconclusive.

Cc1cc(C)cc(C(=O)OCCCN(C)C2CN(Cc3cn(Cc4ccccc4C(F)(F)F)nn3)S(=O)(=O)C2)c1 (centres undefined)	none (no result: PLK1 PBD inh, VDR inh, GLS inh, KAT2A inh)
O=C(NCCc1ccccc1)C1COc2ccccc2O1 (centres undefined)	KAT2A inh inconclusive
Cc1[nH]c2ccccc2c1CCN(Cc1cccs1)C(=O)Nc1cccc2c1OCO2	none (no result: PLK1 PBD inh, VDR inh, GLS inh, KAT2A inh)
COc1ccccc1CNC(=O)CC(NS(=O)(=O)c1ccc(C)cc1)c1ccco1 (centres undefined)	PLK1 PBD inh 27µM, VDR inh inconclusive
Cn1c(O)c(N=NC(=O)C2COc3ccccc3O2)c2ccccc21 (centres undefined)	PLK1 PBD inh 27µM
N=c1c(S(=O)(=O)c2ccccc2)cc2c(=O)n3ccccc3nc2n1C1CCCCC1	PLK1 PBD inh 21.2µM (no result: KAT2A inh)
O=C(COC(=O)Cc1ccc(-c2ccccc2)cc1)NCc1ccccc1	PLK1 PBD inh 26.7µM, VDR inh inconclusive
COc1ccccc1Cn1c(=S)[nH]c2ccccc2c1=O	GLS inh 20µM
CC(=O)OC1CC(OC(C)=O)[C@]2(C)C(CC(=O)[C@]3(C)C2CC[C@@]2(C)C(c4ccoc4)OC(=O)C4O[C@@]423)C1(C)C (some centres undefined)	VDR inh 28µM (no result: PLK1 PBD inh, GLS inh, PI4K2A inh)
COC(=O)C[C@H]1CC[C@@H]2[C@@H](COc3ccc(NC(=O)Nc4ccccc4OC)cc3C(=O)N2C)O1	none (no result: PLK1 PBD inh, VDR inh, GLS inh, KAT2A inh)
CCCNC(=O)N1CCN(S(=O)(=O)c2ccc3c(ccn3C)c2)CC1	none (no result: PLK1 PBD inh)
Cc1cccc(OCCn2c(=S)[nH]c3ccccc32)c1	PLK1 PBD inh 5.97µM, VDR inh inconclusive
N=C1/C(=C\c2coc3ccccc3c2=O)C(=O)N=C2SC(c3ccncc3)=NN12	VDR inh 28µM, GLS inh inconclusive, KAT2A inh inconclusive
Cc1ccc(C=C(C#N)C(=O)c2ccccc2)cc1	PLK1 PBD inh 1.9µM (no result: VDR inh, KAT2A inh)
C#CCNC(=O)C[C@H]1C[C@@]2(C(=O)OC)C(=C[C@H](C(C)(C)C)O[C@@H]2C)N(Cc2ccco2)C1=O	none (no result: PLK1 PBD inh, VDR inh, GLS inh, KAT2A inh)
COc1ccccc1N1CCN(S(=O)(=O)c2c(C(=O)N3CCOCC3)c(C)n(C)c2C)CC1	PLK1 PBD inh 3.4µM, VDR inh inconclusive
COc1ccc(-c2cc(C(F)(F)F)n3nc(C(=O)Nc4cc(C)on4)cc3n2)cc1OC	none
COc1cc(C=NN2CCN(C(c3ccccc3)c3ccccc3)CC2)cc(OC)c1OC(C)=O	none (no result: PLK1 PBD inh, VDR inh, GLS inh, KAT2A inh)
CCN(c1ccccc1)c1cc(C)nc2nc(C)nn12	none
Cc1nn(Cc2cccc(C(=O)O)c2)c(C)c1[N+](=O)[O-]	none
CC(Nc1ccc(Br)cn1)c1cc(Cl)ccc1O (centres undefined)	PLK1 PBD inh 27µM
Cc1ccc(NC(=O)c2sc3nc(-c4ccncc4)ccc3c2N)cc1	none (no result: PLK1 PBD inh)
CC(=O)c1cc(-c2ccccc2)n(CC(=O)NCc2ccccc2Cl)c1C	none (no result: PLK1 PBD inh, VDR inh, GLS inh, KAT2A inh)
COc1ccc(OC)c(CCNC(=O)c2ccc3c(=O)[nH]c4c(C(=O)NC(C)C)sc(=S)n4c3c2)c1	PLK1 PBD inh inconclusive, GLS inh inconclusive
CCN(CC)CCn1c(NCc2cc(OC)ccc2OC)nc2ccccc21	PLK1 PBD inh 27µM, VDR inh inconclusive
CCn1c(C(=O)Nc2ccccc2C(=O)OC)cc2sc(Cl)cc21	none (no result: PLK1 PBD inh)
CCCCCC(O)(CCN1CCCCC1)c1ccc(OCC)cc1 (centres undefined)	PLK1 PBD inh 17µM, VDR inh inconclusive
O=C(c1ccc(F)cc1F)N(Cc1ccccn1)CC1CCCO1 (centres undefined)	none (no result: PLK1 PBD inh, VDR inh, GLS inh, KAT2A inh)
O=C(N/N=C/c1cc([N+](=O)[O-])ccc1O)NC12CC3CC(CC(C3)C1)C2	GLS inh 10µM
COc1ccc(C(=O)CSc2nnc(-c3n[nH]c4c3CCC4)n2N)cc1OC	none (no result: PLK1 PBD inh, VDR inh, GLS inh, KAT2A inh)
O=C(NC(C(=O)c1ccccc1)n1c(=O)cc[nH]c1=S)c1ccccc1 (centres undefined)	PLK1 PBD inh 26.7µM
CCCC(CCC)C(N)=O	none (no result: PLK1 PBD inh, VDR inh, PI4K2A inh, KAT2A inh)
COc1ccc(CC(=O)NCc2n[nH]c(=S)n2-c2ccc(Br)cc2)cc1	PLK1 PBD inh inconclusive, GLS inh inconclusive
CC(C)COc1ccc(C(=O)CCN2CCCCC2)cc1	PLK1 PBD inh 21µM, VDR inh inconclusive
